KCNQ2 inh: KCNQ2 (rat) channel inhibition; O88943; CHO-K1 KCNQ2, FluxOR thallium flux, 20 min; active compounds read low; B-score at 10 µM; 1.1% of 310,000 active;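 active = fluorescence ratio B-score at most minus 3 library SDs, with starting brightness B-score within 2 library SDs, cut at about -5.5 in these data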
KCNQ2 pot: KCNQ2 (rat) channel potentiation. O88943. CHO-K1 KCNQ2, FluxOR thallium flux fluorescence; active compounds read high. B-score at 10 µM. 0.54% of 310,000 active;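 active = fluorescence ratio B-score at least 3 SD of library B-scores, with initial fluorescence B-score within 3 of them, cut at about 5.3 in these data; same plate scores as AID 2156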;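 note: B-score of peak minus minimum over baseline fluorescence ratio after K+ and Tl+ stimulus; positive B-score means potentiation of KCNQ2 with more thallium influx and brighter signal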
Kir21 confirm: confirmation of mouse Kir2.1 potassium channel inhibitors | shares compounds with KCNQ2 pot | Kir2.1-expressing cells, FluxOR thallium flux fluorescence; active compounds read low | Tl flux remaining, % of negative control (active compounds read low), % at 10 µM | 41% of 2,300 active | AID 2032;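 active = Primary-screen hit whose thallium flux fell at least 3 control SD below untreated wells in both duplicates, with normal baseline fluorescence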;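 note: 0% = blank wells without stimulus and 100% = stimulated no-compound controls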
HEK293 Tl flux: counter-screen for Kir2.1 inhibitors: effect in parental HEK293 cells | shares compounds with KCNQ2 pot | FluxOR thallium flux fluorescence; 0% = unstimulated blank wells | FluxOR signal as % of negative control (100 = no effect), % at 10 µM | 19% of 2,300 active | AID 2105;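 active = dye signal at least 3 control SD above or below untreated wells in both duplicates, raw fluorescence within 3, either direction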;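 note: percent is based on the flux ratio of peak minus minimum fluorescence over baseline F0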
* marks the source's active call; other numbers are inactive results; i = inactive; · = not tested or not shown. Compounds with a hit are over-represented: about 1.6% of the library has one in this group of screens.

SMILES | KCNQ2 inh | KCNQ2 pot | others
COc1ccc(-c2cc(-c3ccccc3)[n+](C)c(-c3ccccc3)c2)cc1 | i | ·
Cc1ccc(N2C(=O)NC(=O)C3(Cc4ccccc4N4CCN(c5ccccc5)CC43)C2=O)cc1 (configuration not stated) | -7.1* | -7.1
O=C(N/N=C/C1C(=O)NC(=S)N(c2ccccc2)C1=O)c1cc(Br)c(O)c(Br)c1 (configuration not stated) | i | ·
CC(C)(C)c1ccc(C(=O)C2CCCN(C3CCC3)C2)cc1 (configuration not stated) | i | ·
Cc1c(-c2cccc(Cl)c2)nc2ccccc2c1C(=O)N1CCC2(CC1)OCCO2 | i | ·

Screening data deposited in PubChem by Johns Hopkins Ion Channel Center.
